Data: PubChem BioAssay (NCATS)
Records with an inconclusive call do not appear. Activity calls are given as the source filed them. The call rests on the fitted dose curve; in most records, active means well fitted curve in the direction sought with a large enough effect; inconclusive means small, poorly fitted or top-dose-only effect, or another doubt; inactive means no such curve, though single readings can be large; an effect the other way counts as inactive or inconclusive.

Experiments:
[1] = Quantitative High-Throughput drug screen in 47 multiple myeloma cell lines against the NCATS MIPE library collection: FR4_PLB cell viability assay (AID 1918924; further: nearly all actives have a fitted effect of over 35% in size)
Outline: (§1)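 Myeloma cell lines, 500 cells per well, exposed to MIPE 4.0 library compounds for 48 h at 37C, 5% CO2. Viability from ATP by CellTiter-Glo luminescence; normalised to DMSO (100%) and media-only (0%) wells.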

[2] = Quantitative High-Throughput drug screen in 47 multiple myeloma cell lines against the NCATS MIPE library collection: EJM_DSMZ cell viability assay (AID 1918926; further: nearly all actives have a fitted effect of over 30% in size)
Outline: (§2)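 Approved and investigational drugs from MIPE 4.0 were added by pin tool to 500 cells per well. After 48 hours at 37C, ATP-based CellTiter-Glo luminescence indicated remaining viability.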

[3] = Quantitative High-Throughput drug screen in 47 multiple myeloma cell lines against the NCATS MIPE library collection: Karpas620_DSMZ cell viability assay (AID 1918959); further: nearly all actives have a fitted effect of over 30% in size
Outline: as §1

[4] = Quantitative High-Throughput drug screen in 47 multiple myeloma cell lines against the NCATS MIPE library collection: KMM1_JCRB cell viability assay (AID 1918960); further: nearly all actives have a fitted effect of over 30% in size
Outline: (§3)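 Luminescence from CellTiter-Glo, taken after 5 min at room temperature, reports cellular ATP as viability. Cells (500 per well) had been treated 48 h at 37 °C with MIPE 4.0 compounds, scaled between DMSO and medium-only controls.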

[5] = Quantitative High-Throughput drug screen in 47 multiple myeloma cell lines against the NCATS MIPE library collection: JIM3_ECACC cell viability assay (AID 1918963; further: nearly all actives have a fitted effect of over 35% in size)
Outline: as §1

[6] = Quantitative High-Throughput drug screen in 47 multiple myeloma cell lines against the NCATS MIPE library collection: JIM1_ECACC cell viability assay (AID 1918964)
Outline: as §2

[7] = Quantitative High-Throughput drug screen in 47 multiple myeloma cell lines against the NCATS MIPE library collection: H1112_PLB cell viability assay (AID 1918967; further: nearly all actives have a fitted effect of over 30% in size)
Outline: as §2

[8] = Quantitative High-Throughput drug screen in 47 multiple myeloma cell lines against the NCATS MIPE library collection: KMS12PE_JCRB cell viability assay (AID 1918972); further: nearly all actives have a fitted effect of over 30% in size
Outline: as §1

[9] = Quantitative High-Throughput drug screen in 47 multiple myeloma cell lines against the NCATS MIPE library collection: AMO1_DSMZ cell viability assay (AID 1918927; further: nearly all actives have a fitted effect of over 30% in size)
Outline: as §2

[10] = Quantitative High-Throughput drug screen in 47 multiple myeloma cell lines against the NCATS MIPE library collection: INA6_PLB cell viability assay (AID 1918965; further: nearly all actives have a fitted effect of over 55% in size)
Outline: as §1

[11] = Quantitative High-Throughput drug screen in 47 multiple myeloma cell lines against the NCATS MIPE library collection: JJN3_DSMZ cell viability assay (AID 1918966; further: nearly all actives have a fitted effect of over 50% in size)
Outline: as §2

[12] = Quantitative High-Throughput drug screen in 47 multiple myeloma cell lines against the NCATS MIPE library collection: KMS27_JCRB cell viability assay (AID 1918970); details: KMS27 myeloma cells, CellTiter-Glo ATP viability, 48 h; viability (% of DMSO): at 45.8 µM (top of the series); further: nearly all actives have a fitted effect of over 30% in size
Outline: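 Luminescent ATP read-out (CellTiter-Glo, 5 min at room temperature) after 48 h compound exposure of 500 KMS27_JCRB cells per well; DMSO wells define full viability and media-only wells zero.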

[13] = Quantitative High-Throughput drug screen in 47 multiple myeloma cell lines against the NCATS MIPE library collection: Karpas25_ECACC cell viability assay (AID 1918968; further: nearly all actives have a fitted effect of over 35% in size)
Outline: as §2

[14] = Quantitative High-Throughput drug screen in 47 multiple myeloma cell lines against the NCATS MIPE library collection: KMS12BM_JCRB cell viability assay (AID 1918971); further: nearly all actives have a fitted effect of over 35% in size
Outline: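 Relative luminescence from CellTiter-Glo served as the viability signal, referenced to DMSO-treated (100%) and cell-free medium (0%) controls. Treatment lasted 48 hours at 37C with 500 cells per well.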

[15] = Quantitative High-Throughput drug screen in 47 multiple myeloma cell lines against the NCATS MIPE library collection: ARP1_JJKsccF8 cell viability assay (AID 1918928; further: nearly all actives have a fitted effect of over 40% in size)
Outline: as §3

[16] = Quantitative High-Throughput drug screen in 47 multiple myeloma cell lines against the NCATS MIPE library collection: ARD_JJKsccE7 cell viability assay (AID 1918929)
Outline: as §2

[17] = Quantitative High-Throughput drug screen in 47 multiple myeloma cell lines against the NCATS MIPE library collection: KHM11_PLB cell viability assay (AID 1918962); further: nearly all actives have a fitted effect of over 35% in size
Outline: as §1

[18] = Quantitative High-Throughput drug screen in 47 multiple myeloma cell lines against the NCATS MIPE library collection: KMS20_JCRB cell viability assay (AID 1918973); further: nearly all actives have a fitted effect of over 45% in size
Outline: as §2

[19] = Quantitative High-Throughput drug screen in 47 multiple myeloma cell lines against the NCATS MIPE library collection: Karpas417_ECACC cell viability assay (AID 1918961); details: Karpas417 myeloma viability, CellTiter-Glo ATP luminescence, 48 h; viability (% of DMSO): at 45.8 µM (top of the series)
Outline: as §1

[20] = Quantitative High-Throughput drug screen in 47 multiple myeloma cell lines against the NCATS MIPE library collection: Delta47_JCRB cell viability assay (AID 1918925; further: nearly all actives have a fitted effect of over 45% in size)
Outline: as §2
Potency means the concentration at half of the fitted maximal effect.

C#CCN(C)CC1=Cc2ccccc2Oc2ccccc21
inactive: Potency [1] | Potency [2] | Potency [3] | Potency [4] | Potency [5] | Potency [6] | Potency [7] | Potency [8]

COc1nc(C)cnc1NS(=O)(=O)c1cccnc1-c1ccc(-c2nnco2)cc1
inactive: Potency [1] | Potency [2] | Potency [9] | Potency [5] | Potency [6] | Potency [10] | Potency [7] | Potency [12] | Potency [8]
active: Potency [11] 1.87 µM

C[C@]12C=CC(=O)C=C1CC[C@@H]1[C@@H]2[C@@H](O)C[C@@]2(C)[C@@H]1CC[C@]2(O)C(=O)CO
active: Potency [4] 0.209 µM | Potency [10] 5.9 µM | Potency [13] 0.296 µM | Potency [14] 11.8 µM
inactive: Potency [1] | Potency [2] | Potency [3] | Potency [5] | Potency [7] | Potency [12] | Potency [8]

Cc1cc2c(cc1C1(c3ccc(C(=O)O)cn3)CC1)C(C)(C)CCC2(C)C
inactive: Potency [1] | Potency [2] | Potency [3] | Potency [4] | Potency [8]
active: Potency [9] 5.26 µM | Potency [15] 26.4 µM | Potency [5] 0.332 µM | Potency [11] 1.05 µM | Potency [7] 0.118 µM | Potency [14] 3.32 µM

Nc1ccn([C@@H]2O[C@H](CO)[C@@H](O)[C@H]2O)c(=O)n1
inactive: Potency [1] | Potency [2] | Potency [16] | Potency [4] | Potency [5] | Potency [11] | Potency [14] | Potency [8]

CC=C(C(=CC)c1ccc(O)cc1)c1ccc(O)cc1
inactive: Potency [2] | Potency [17]
active: Potency [1] 20.9 µM | Potency [9] 16.6 µM | Potency [16] 23.5 µM | Potency [3] 16.6 µM | Potency [4] 20.9 µM | Potency [12] 11.8 µM | Potency [14] 16.6 µM | Potency [8] 16.6 µM

NCc1c[nH]c(=S)n1[C@H]1CCc2c(F)cc(F)cc2C1
active: Potency [1] 14.8 µM | Potency [9] 20.9 µM | Potency [15] 18.7 µM | Potency [16] 26.4 µM | Potency [13] 23.5 µM | Potency [12] 11.8 µM | Potency [14] 13.2 µM | Potency [8] 14.8 µM

Cc1ccccc1C(=O)c1ccc(Nc2ccc(Br)cc2N)cc1Cl
active: Potency [1] 6.62 µM | Potency [2] 14.8 µM | Potency [9] 0.833 µM | Potency [3] 4.69 µM | Potency [10] 18.7 µM | Potency [13] 18.7 µM | Potency [12] 6.62 µM | Potency [14] 14.8 µM | Potency [8] 7.43 µM | Potency [18] 14.8 µM

C[C@@H]1[C@H](C)CC[C@]2(C(=O)O)CC[C@]3(C)C(=CC[C@@H]4[C@@]5(C)CC[C@H](O)C(C)(C)[C@H]5CC[C@]43C)[C@@H]12
inactive: Potency [9] | Potency [16] | Potency [3] | Potency [4] | Potency [17] | Potency [5] | Potency [7] | Potency [13] | Potency [12]
active: Potency [1] 42.9 µM | Potency [14] 19.1 µM

NC[C@H]1O[C@H](O[C@@H]2[C@@H](O)[C@@H](O[C@H]3O[C@H](CO)[C@@H](O)[C@H](N)[C@@H]3O)[C@H](N)C[C@@H]2N)[C@H](O)[C@@H](O)[C@H]1O
inactive: Potency [1] | Potency [2] | Potency [9] | Potency [16] | Potency [3] | Potency [4] | Potency [17] | Potency [5] | Potency [7] | Potency [13] | Potency [12] | Potency [14] | Potency [8]

CC(C)C[C@@H](N)[C@H](O)C(=O)N[C@H](C(=O)N[C@H](C(=O)N[C@@H](CC(=O)O)C(=O)O)C(C)C)C(C)C
active: Potency [5] 20.9 µM
inactive: Potency [1] | Potency [2] | Potency [9] | Potency [3] | Potency [4] | Potency [19] | Potency [6] | Potency [12] | Potency [14] | Potency [8]

COc1ccc(Cn2ccc3ccc(C(=O)NO)cc32)cc1
active: Potency [2] 20.9 µM | Potency [9] 16.6 µM | Potency [10] 13.2 µM | Potency [11] 11.8 µM | Potency [13] 16.6 µM | Potency [8] 16.6 µM
inactive: Potency [1] | Potency [3] | Potency [6]

O=C1C(c2c(O)[nH]c3ccccc23)=Nc2ccccc21
active: Potency [1] 14.8 µM | Potency [15] 6.62 µM | Potency [11] 6.62 µM | Potency [13] 6.62 µM | Potency [14] 5.9 µM
inactive: Potency [17] | Potency [5] | Potency [10] | Potency [12]

C[C@@]1(c2cc(-c3cncnc3)c(F)cc2F)CCSC(N)=N1
active: Potency [9] 14.8 µM | Potency [16] 0.059 µM | Potency [3] 2.35 µM | Potency [19] 0.0833 µM | Potency [17] 3.32 µM | Potency [5] 23.5 µM
inactive: Potency [20] | Potency [2] | Potency [15]

FC(F)(F)c1ccc(C=Cc2nc(COc3ccc(CCCCn4ccnn4)cc3)co2)cc1
inactive: Potency [11]
active: Potency [1] 0.0662 µM | Potency [9] 0.0105 µM | Potency [16] 0.001 µM | Potency [5] 0.332 µM | Potency [6] 0.0074 µM | Potency [10] 0.0132 µM | viability (% of DMSO) [12] 74.6% | Potency [14] 0.0526 µM

CN(C)CCN(C)C(=O)c1ccc(NC(=O)Nc2ccc(-c3nc(N4CCOCC4)c4ccn(CC(F)(F)F)c4n3)cc2)cc1
active: Potency [20] 0.0264 µM | Potency [2] 0.209 µM | Potency [9] 0.418 µM | Potency [15] 0.0264 µM | Potency [16] 0.0235 µM | Potency [5] 0.105 µM | Potency [6] 0.001 µM | Potency [11] 0.0372 µM | Potency [7] 3.32 µM | Potency [12] 0.001 µM | Potency [14] 0.209 µM | Potency [8] 0.132 µM
